# According to the supplement of paper PMC6555819:
# Tested on: VDR:RXRa (NR concentration 270 nM, RXRa partner concentration 90 nM)
# Assay: PBM binding z-score (relative to random genomic background probes); higher = stronger binding; sequences stand for … in GC…GCGATTGACAGCGTAGAATGAAGG
# Description: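 Protein-binding microarray (Agilent 4x180K custom design, double-stranded 60-nt probes: 5' GC cap, 34-nt variable region, 24-nt constant primer region; full probe sequence given). Purified or IVT nuclear receptor:RXRα heterodimers (3:1 NR:RXRα, mostly 270:90 nM) or homodimers were incubated for 1 h in PBS with 2% milk and no ligand, then detected with Alexa488 antibodies. Fluorescence from o1-orientation probes (~5 replicates averaged) was converted to z-scores against 500 random hg19 background probes. Variable regions are seed direct-repeat (DR0–DR5) sites, all their single-nucleotide variants and half-site ablations.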
row,Sequence,PBM binding z-score
1,CCTCGGAGGACAGCAGGAGGTCAGAGCTGCCAGA,1.09
2,ACAGACAGGTGATGAAGGTAAATCAGGCTATCAT,0.133
3,CGTGAAAGTTCAACTAAGGTAACGTAAAGCACGC,4.46
4,ATCTCTGGGTAAAGATAGTTCAGTGAATGCAAAT,0.896
5,CCTAGTTGGTCAAGGTCATACACGCTATAGGTAC,4.33
6,CCTTACAGGTCACTGACAGGTTATAGCATTTGGA,3.8
7,TCGAGTAGGTTAACAATGGGGCATTCAGCTTTCT,0.406
8,TCGAGTAGGTTAGCGGCATTCAGAATGGCGTCGA,-0.635
9,CCTTACGAGTCACTCCAGGTTATAGCATCGGAGT,1.24
10,CATCCAAGGTCATAGGAGGTCAGTGAAGACAGAT,6.74
11,TCTATTAGTTGAAGGGGAACCGACGAGTCCGTTT,1.13
12,CGTCCAAGGTCATAGGTCAGTGAAGAGATGACGG,5.32
13,ATCTCTAGGTTAAGTTCAGTGAAAGATCGATAGA,2.37
14,AATACAGGGTCAATAGGCCAGAGTAGGTACGAAT,3.64
15,TTACCAAGGTGAGATGAGGTCGTTGATCCAACTC,4.7
16,TCATAAAGGTAATACAGGTGAAAGTCGGCATCTA,1.72
17,ACTAGCAGGGCAAGGGTCACTCAAGATTAGTCCG,2.95
18,TCTTGTAGATCAAGCAGGGTAAGAAAGCCTGAGT,0.33
19,ATATGTAGGTTAACGGGTCATTCAGTTTGCGCAT,5.16
20,GATACAGGGTCAGCTATAGGCCAGAGTATGGAAA,2.46

row,Sequence,PBM binding z-score
1,GCTCGGAGGACAAGGTCATAGCTTTGTCCGTAGA,3.33
2,ACAGACAGGTGAGTGAAGGGAACTCAGCTGGACG,-0.408
3,GTACCAAGGTGAATGGGTCGTTGATGAGTAGGCG,1.06
4,ACTATTAGTTGCCTTAGGGCAACCGATACGACGC,-0.026
5,GTAGACAGGTGAAACGCAGGTAACTCAGGGTGGC,-0.214
6,TCTTGTAAATCAAGCAGGTTAAGAAAGCCTGAGT,0.479
7,ATCTCTAGGTAACAACTTCAGTGAAAGAGAGGAC,0.366
8,CCTACTGGGCCACGAAAGGTCATTAATTCAGTGA,3.74
9,ACTATTAGTTGACTTAGGGCACCCGATACGACGC,0.0637
10,TCGAGTAGGTTAGGTGCATTCAGAATGGCGTCGA,0.44
11,CAAACTAGGTCAAGGTCCAAGTCGGTTTGTGCCA,2.18
12,CTTACTGGGCCAAGGTCATTGATCAGTCAAAGCA,3.44
13,CCTCGGAGGACAACAGGAGGTTAGAGCTGCCAGA,-0.265
14,CCGACTTGGGCAAGGTTACCATAACGCACAGCCA,0.176
15,TCTTGTAGATCATAGGTTAAGAAAGCCGAAGCCT,0.86
16,CCTTACGGGTCAAGGCTATAGCACGGGTGGTACG,2.77
17,ATATATAGGTTAGCTGGGGTCATTCAGACTAGGC,6.61
18,ATATGTACGTTATCGGGTCATTCAGTTTGCGCAT,5.03
19,CATACTAGGTCACGAAAGGTCAAAGTCGAATGAC,6.92
20,CAGCCTAGGTCAGGGCCAGAATAGGAGGAACGTT,0.0945
